Source: PubChem (Johns Hopkins Ion Channel Center)
Most compounds without a hit are left out; they make up all but 1.6% or so of the library.
KCNQ2 enhance: potentiators of rat KCNQ2 potassium channel. CHO-K1 KCNQ2, FluxOR thallium flux fluorescence; stronger effect = higher value. B-score at 10 µM. actives 0.54% (n = 310,000);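 active means fluorescence ratio B-score at least 3 SD of library B-scores, with initial fluorescence B-score within 3 of them, cut at about 5.3 in these data; same plate scores as AID 2156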;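 further: B-score of peak minus minimum over baseline fluorescence ratio after K+ and Tl+ stimulus; positive B-score means potentiation of KCNQ2 with more thallium influx and brighter signal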
KCNQ2 inh: KCNQ2 (rat) channel inhibition; O88943; B-score at 10 µM; actives 1.1% (n = 310,000); CHO-K1 KCNQ2, FluxOR thallium flux, 20 min; stronger effect = lower value;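 active means fluorescence ratio B-score at most minus 3 library SDs, with starting brightness B-score within 2 library SDs, cut at about -5.5 in these data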
Kir21 conf inh: confirmation of mouse Kir2.1 potassium channel inhibitors. shares compounds with KCNQ2 enhance. Kir2.1-expressing cells, FluxOR thallium flux fluorescence; stronger effect = lower value. Tl flux remaining, % of negative control (stronger effect = lower value), % at 10 µM. actives 41% (n = 2,300). AID 2032;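 active means Primary-screen hit whose thallium flux fell at least 3 control SD below untreated wells in both duplicates, with normal baseline fluorescence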;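 further: 0% = blank wells without stimulus and 100% = stimulated no-compound controls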
HEK293 ctr: alters thallium flux in parental HEK293 cells, Kir2.1 counter-screen | shares compounds with KCNQ2 enhance | FluxOR thallium flux fluorescence; 0% = unstimulated blank wells | FluxOR signal as % of negative control (100 = no effect), % at 10 µM | actives 19% (n = 2,300);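 active means dye signal at least 3 control SD above or below untreated wells in both duplicates, raw fluorescence within 3, either direction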;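 further: percent is based on the flux ratio of peak minus minimum fluorescence over baseline F0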
CHO-K1 ctr: alters thallium flux in parental CHO-K1 cells, KCNQ2 counter-screen; shares compounds with KCNQ2 enhance; FluxOR thallium flux fluorescence; zero = vehicle mean+3SD, 100% = vehicle-minus-blank window; activity increase over 3SD of controls, % at 10 µM; actives 43% (n = 1,200);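 active means signal rise of at least 3 SD above the untreated control mean, in both duplicate wells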;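 further: counter screen of KCNQ2 potentiator hits so any rise reflects channel-independent effects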
KCNQ1 pot spec: selectivity of KCNQ2 potentiators: effect on human KCNQ1. shares compounds with KCNQ2 enhance. CHO KCNQ1 stable, FluxOR thallium flux fluorescence; beyond 3SD, as % of vehicle-control signal. activation over 3SD threshold, % at 10 µM. actives 28% (n = 1,200);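 active means fluorescence ratio rise of at least 3 SD of vehicle wells above their mean, in both replicate wells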;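 further: 0% = vehicle mean plus 3 SD and 100% = vehicle minus unstimulated blank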
KCNQ2 pot confirm: rat KCNQ2 channel potentiator confirmation. shares compounds with KCNQ2 enhance. CHO-KCNQ2 cells, FluxOR thallium flux fluorescence. potentiation, less the hit threshold, % at 10 µM. actives 68% (n = 1,200);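 active means fluorescence ratio rising 3 SD or more over the vehicle control mean in both replicates, plus primary screen hit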;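 further: peak minus minimum thallium fluorescence divided by baseline after K/Tl stimulus; 0% = vehicle mean plus 3 SD and 100% = vehicle minus unstimulated blank difference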
Kir2-1 sel: selectivity of KCNQ2 potentiators: effect on mouse Kir2.1 | HEK293 Kir2.1, FluxOR thallium flux fluorescence | actives 2% (n = 1,200) | AID 2345 | activity over 3SD threshold, % at 10 µM | shares compounds with KCNQ2 enhance;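 active means fluorescence ratio rise of at least 3 SD above the vehicle-control mean, seen in both replicates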;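 further: 0% = vehicle mean plus 3 SD and 100% = vehicle minus no-stimulus blank window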
KCNQ2 W236L pot: rat KCNQ2 W236L mutant potentiation by KCNQ2 potentiators | actives 10% (n = 940) | CHO KCNQ2-W236L, automated patch clamp current | current increase over 3SD of negative controls (%), stronger effect = higher value, % at 25 µM | shares compounds with KCNQ2 enhance | AID 2558;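 active means current increase at least 3 SD of the untreated controls above them in both duplicate recordings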
Target sequence (O88943 whole entry W236L, looked up): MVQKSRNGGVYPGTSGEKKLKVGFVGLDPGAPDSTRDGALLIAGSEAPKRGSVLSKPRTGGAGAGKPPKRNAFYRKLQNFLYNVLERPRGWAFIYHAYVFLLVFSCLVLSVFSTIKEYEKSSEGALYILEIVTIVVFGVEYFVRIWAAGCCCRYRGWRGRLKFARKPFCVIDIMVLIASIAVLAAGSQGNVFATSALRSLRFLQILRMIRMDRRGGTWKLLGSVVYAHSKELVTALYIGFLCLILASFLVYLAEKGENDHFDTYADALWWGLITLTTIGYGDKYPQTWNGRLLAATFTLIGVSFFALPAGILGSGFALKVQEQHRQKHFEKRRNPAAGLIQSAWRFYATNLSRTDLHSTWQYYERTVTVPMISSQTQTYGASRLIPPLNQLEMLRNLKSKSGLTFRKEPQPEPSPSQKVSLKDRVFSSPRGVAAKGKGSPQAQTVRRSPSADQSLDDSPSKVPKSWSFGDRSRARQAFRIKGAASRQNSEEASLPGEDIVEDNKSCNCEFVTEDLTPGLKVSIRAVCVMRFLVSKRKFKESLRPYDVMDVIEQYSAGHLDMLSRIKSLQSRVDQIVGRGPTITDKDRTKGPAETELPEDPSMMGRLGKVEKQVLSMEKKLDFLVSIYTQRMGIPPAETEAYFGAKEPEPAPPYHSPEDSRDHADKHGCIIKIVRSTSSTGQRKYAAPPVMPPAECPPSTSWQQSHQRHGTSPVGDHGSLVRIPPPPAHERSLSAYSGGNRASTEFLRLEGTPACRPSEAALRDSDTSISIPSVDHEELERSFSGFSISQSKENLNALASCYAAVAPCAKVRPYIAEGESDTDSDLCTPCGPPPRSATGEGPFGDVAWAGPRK
The depositor's hits bear a star; i = inactive; . = not tested or not shown.

SMILES	KCNQ2 enhance	KCNQ2 inh	Kir21 conf inh	HEK293 ctr	others
CCc1nc(SCC(=O)c2ccc(Cl)s2)c2oc3ccccc3c2n1	10.1*	i	i	i	CHO-K1 ctr=-10.6;KCNQ1 pot spec=53.6*;KCNQ2 pot confirm=-17.1;Kir2-1 sel=-37.2
c1ccc2c(c1)OC(CCCN1CCCCC1)c1ccccc1S2 (configuration not stated)	.	i	49.0%*	i
Cc1ccc(-n2c(SCC(=O)Nc3ccc4c5c(cccc35)CC4)nc(O)cc2=O)cc1	2.31	i	.	.
Cc1oc2cc([N+](=O)[O-])c(O)c([N+](=O)[O-])c2c1C(=O)c1ccc(Cl)cc1	7.93*	i	i	143.5%*	CHO-K1 ctr=87.8*;KCNQ1 pot spec=-9.7;KCNQ2 pot confirm=14.2*;Kir2-1 sel=-33.5;KCNQ2 W236L pot=10.1%*
Cc1cc(NC(=O)C2CC(=O)N(c3cccc(Cl)c3)C2)no1 (configuration not stated)	1.03	i	.	.
COC(=O)Cn1c(=NC(=O)C2COc3ccccc3O2)sc2cc(S(N)(=O)=O)ccc21 (configuration not stated)	0.04	i	.	.
CCc1ccc(CNC(=O)CCn2ccc3cc(S(=O)(=O)N4CCCC4)ccc32)cc1	.	i	.	.
O=C(CSCc1cnn(-c2ccccc2)c1-n1cccc1)NCc1cccs1	.	i	i	i
O=C(CCNS(=O)(=O)c1cccc2nonc12)NC1CCCCC1	0.78	i	.	.
CN(C)Cc1cc2ccccc2c2c1COC2	.	i	.	.
CCOc1ccc(CCNC(=O)Cn2cccc2C(=O)c2ccccc2C)cc1OCC	.	i	.	.
Cc1nnc(SCC(=O)Nc2nccs2)n1C(C)C	1.05	i	.	.
CC1CCN(S(=O)(=O)c2ccc3c(c2)NC(=O)CS3)CC1	.	i	.	.
Cc1cc(C(C)(C)C)cc(C)c1Cn1c2[n+](c3ccc(C(F)(F)F)cc31)CCCCC2	.	i	46.0%*	i
CCSc1nnc(NC(=O)c2nc(S(=O)(=O)Cc3ccc(F)cc3)ncc2Cl)s1	10.3*	i	.	.	CHO-K1 ctr=-21.3;KCNQ1 pot spec=-15.7;KCNQ2 pot confirm=49.2*;Kir2-1 sel=-65.1;KCNQ2 W236L pot=11.3%*
Cc1ccc(S(=O)(=O)NCC(=O)N(CC(=O)NCC2CCCO2)Cc2ccccc2Cl)cc1 (configuration not stated)	.	i	.	.
CCc1ccc(NC(=O)C(C)n2nc(C)c([N+](=O)[O-])c2C)cc1 (configuration not stated)	1.03	i	.	.
Cc1ccc(NC(=O)CN2C(=O)NC3(CCCc4ccccc43)C2=O)c([N+](=O)[O-])c1 (configuration not stated)	.	i	.	.
Cn1nc(C(F)(F)F)c2cc(NC(=O)OCc3ccc(C(C)(C)C)cc3)sc21	6.27*	i	i	i	CHO-K1 ctr=38.1*;KCNQ1 pot spec=-7.0;KCNQ2 pot confirm=-15.5;Kir2-1 sel=-34.2
Cc1ccc(S(=O)(=O)NCCSc2nnnn2-c2ccccc2)cc1	0.37	i	67.5%*	i
O=C(NC(=S)Nc1ccccc1)c1ccc(-c2ccccc2)cc1	0.29	i	.	.
CCOC(=O)COc1nc(-c2ccccc2)cc(-c2ccco2)c1C#N	2.44	i	.	.
Cc1ccc(-c2ccc(=O)n(CC(=O)NCC3COCCO3)n2)cc1 (configuration not stated)	1.79	i	.	.
COc1ccc(C(OCC(O)CNCCc2ccccc2)c2ccc(OC)cc2)cc1 (configuration not stated)	.	i	43.5%*	i
CO/N=C/c1ccc(Sc2ccc(C)cc2)c([N+](=O)[O-])c1	0.8	i	.	.
SMILES	KCNQ2 enhance	KCNQ2 inh	Kir21 conf inh	HEK293 ctr	others
O=C(NCC(=O)N1CCN(Cc2ccccc2)CC1)c1ccc(Br)o1	.	i	.	.
C=C(C)CSC1=C(C#N)C(c2ccccc2)CC(=O)N1 (configuration not stated)	.	i	.	.
CCn1c(=O)c(C(=O)NCCc2ccc(OC)c(OC)c2)c(O)c2ccccc21	.	i	.	.
O=C(Nc1cccnc1)c1ccccc1Oc1ccccc1	.	i	.	.
Cc1ccc(NC(=O)c2cccs2)cc1	0.09	i	.	.
O=C(c1ccc(Cl)c(Cl)c1)N1CCC(=O)N(C(CO)Cc2ccccc2)CC1 (configuration not stated)	1.05	i	.	.
O=C(Nc1ccncc1)C1CC1c1ccccc1 (configuration not stated)	0.89	i	.	.
CC(=O)Oc1cc2c3c(c1)/C(=C1/SC(=S)NC1=O)C(=O)N3C(C)(C)C=C2C	6.84*	i	i	i	CHO-K1 ctr=-10.6;KCNQ1 pot spec=12.0*;KCNQ2 pot confirm=-20.8;Kir2-1 sel=-20.6
Cc1ccc(NC(=O)O/N=C/c2ccc(N(C)C)cc2)cc1	.	i	.	.
Cc1ccc(C)c(-c2cc(C(=O)NCc3cccs3)c3ccccc3n2)c1	15.8*	i	i	72.5%*	CHO-K1 ctr=8.2*;KCNQ1 pot spec=-14.1;KCNQ2 pot confirm=31.7*;Kir2-1 sel=-37.2;KCNQ2 W236L pot=i
Cc1ccc(OC(=O)CCC(=O)NC(C)c2ccccc2)cc1 (configuration not stated)	.	i	.	.
CC1CCC(C(C)C)C(OC(=O)COC(=O)c2cccn2C)C1 (configuration not stated)	.	i	.	.
CN(C)S(=O)(=O)c1ccc(NC(=O)CN2CCC(Cc3ccccc3)CC2)cc1	4.32	i	.	.
COc1ccccc1CNC(=S)NCCc1ccccc1	.	i	.	.
COc1ccc(NC(=S)N2CCC(c3ccccc3)C2)cc1 (configuration not stated)	0.91	i	.	.
COc1ccc(CN2CCC(C(=O)c3ccc(Cl)cc3)CC2)cc1	0.34	i	20.5%*	i
COCCCNCCCOc1ccc(C(C)(C)c2ccccc2)cc1	0.52	i	.	.
Fc1cccc(-c2cc3nc4c(c(NCc5ccco5)n3n2)CCCC4)c1	.	i	.	.
O=C(Nc1cccc(Cl)c1)Nc1nnc(CC2=CCCCC2)s1	0.02	i	.	.
Cc1ccccc1OCC(=O)Nc1cccc(Cl)c1C	0.3	i	.	.
COc1ccc(NC(=O)CN(C)CC(=O)Nc2ccc(Cl)cc2F)cc1	.	i	.	.
CC1CCN(c2ccccc2NC(=S)NC(=O)c2ccco2)CC1	5.86*	i	i	i	CHO-K1 ctr=-4.7;KCNQ1 pot spec=-7.5;KCNQ2 pot confirm=-7.4;Kir2-1 sel=-30.0
CCOC(=O)c1ccccc1NC(=O)COC(=O)CCNS(=O)(=O)c1ccccc1	0.09	i	.	.
O=C(c1ccc2c(c1)OCO2)C1CCCN(Cc2cccc(C(F)(F)F)c2)C1 (configuration not stated)	.	i	.	.
CCOC(=O)c1ccc(NC(=O)c2ccccc2N(C)S(=O)(=O)c2ccccc2)cc1	0.36	i	.	.
